Assay outcomes (PubChem BioAssay)
In the library only some 19% were active in any assay of this set; here they are far more common.
Cycloheximide cs: affects cycloheximide protein synthesis inhibition readout, counter-screen | cell reporter, cycloheximide protein synthesis inhibition counterscreen | max response, % | 300,000 tested, 12% active | AID 2314; in the data active = max response mostly above about 13%, no sharp cut-off; inactive = mostly below about 14%; note: read at 38.3 µM for the half of the compounds with a filed dose
Pf growth 96h: inhibits malaria parasite growth, 96 h; P. falciparum luciferase reporter growth, 96 h; AID 504834; 320,000 tested, 6.9% active; Potency, µM (doses to about 28.7 µM), actives largely listed as inhibitors
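P. falciparum expressing integrated firefly luciferase grown in erythrocytes (2% hematocrit, 0.05% parasitemia final) with compounds for 96 hours at 37 C, 5% CO2. Growth inhibition read as loss of luminescence after adding luciferase detection reagent.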
SARS PLP yeast: SARS-CoV PLP inhibition in yeast; 330,000 tested, 0.19% active; Potency, µM (doses to about 32.9 µM), actives largely listed as activators; AID 485353; S. cerevisiae expressing SARS-CoV PLpro, growth rescue; calls by dose curve; note: nearly all actives have a fitted effect of over 55% in size
Pf growth 48h: inhibits P. falciparum growth in the first generation, 48 h. P. falciparum luciferase growth in erythrocytes, 48 h. 310,000 tested, 5.9% active. Potency, µM (doses to about 28.7 µM), actives largely listed as inhibitors. AID 504832
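Parasite viability was followed by luminescence of a genomically integrated firefly luciferase. Cultures held 0.1% parasitemia at 2% hematocrit (final), incubated under 5% CO2 at 37 C.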
Shiga inhibitor: inhibitors of Shiga toxin in Vero cells | Vero cells, Shiga toxin protein synthesis inhibition reporter | inhibition, % at 38.7 µM | 290,000 tested, 9.2% active | AID 2315; in the data active = inhibition mostly above about 28%, no sharp cut-off; inactive = mostly below about 43%
AMA1-RON2 inh: inhibitors of Plasmodium falciparum AMA1-RON2 interaction. AlphaScreen AMA1-biotinylated RON2 peptide binding. Potency, µM (titrated, usually from 58.2 µM), usual class: inhibitors. 360,000 tested, 0.2% active. AID 720542; note: nearly all actives have a fitted effect of over 45% in size
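AMA1 (3D7) with his tag at 25 nM final met compounds first, then biotinylated RON2 peptide at 25 nM; detection used donor plus acceptor beads, 10 µg/mL apiece, read by AlphaScreen after 30 min at room temperature.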
Hits are given with their value; 0 = inactive; ? = inconclusive; - = no result given; [ ] = another dose, or the depositor's remark. Unless noted, calls come from the whole dose curve; as a rule, active = well fitted curve in the direction sought with a large enough effect; inconclusive = small, poorly fitted or top-dose-only effect, or another doubt; inactive = no such curve, though single readings can be large; an effect the other way counts as inactive or inconclusive.

SMILES	Cycloheximide cs	Pf growth 96h	SARS PLP yeast	Pf growth 48h	Shiga inhibitor	AMA1-RON2 inh
C/C(=N/NC(=O)c1cc(C)[nH]n1)c1ccncc1	17.1	?	0	0	49.0	0
COc1cccc(-c2nnc(NC(=O)c3ccc4ncsc4c3)o2)c1	0	13.1µM	?	?	0	0[2.32 µM]
CC1C(=O)N2CCCc3cc(NC(=O)C(=O)NCCCc4ccccc4)cc1c32 (stereo unspecified)	-	?	0	11.7µM	-	0
NCCc1c[nH]c2ccc(O)cc12	42	-	-	-	0	-
COc1ccccc1C(=O)N1CCCC(C)(C(=O)NS(=O)(=O)C2CC2)C1 (stereo unspecified)	-	-	-	-	-	0
Cc1cc2oc(=O)cc(CN3CCCCC3)c2cc1C(C)C	0	0	0	7.38µM	0	0
Fc1ccc2[nH]c3c(N4CCN(C5CCCCC5)CC4)ncnc3c2c1	0	0	0	2.3µM	0	-
Cc1nnc(SCC(=O)Nc2cccc(S(=O)(=O)NC3=NCCCCC3)c2)n1Cc1ccccc1	0	0	0	0	0	0
CC1CCN(c2cc(N3CCOCC3)c(F)cc2[N+](=O)[O-])CC1	0	0	0	?	0	0
Cc1ccc(NC(=O)c2sc(N)nc2C)cc1	37	0	0	0	54	0
O=C(/C=C/c1ccc(F)cc1)N1CCCc2ccccc21	0	?	0	0	42.9	0
c1ccc(Oc2cccc(OCCCCSc3ncccn3)c2)cc1	0	-	0	0	0	0
COc1ccc(-c2c(C#N)c(N)nc3c2CCC3)cc1	20	0	0	?	0	0
COc1ccc(OC)c(C(C)NC(=O)c2ccc(Br)cc2)c1 (stereo unspecified)	0	0	0	0	0	0
Cc1ccc(C)c(N(C(=O)CNC(=O)c2ccco2)C(C(=O)NC2CCCCC2)c2ccncc2)c1 (stereo unspecified)	0	0	0	0	0	0
CC(=O)n1cc([C@@H]2C=C(C(=O)NCc3ccccc3)O[C@H](OCCCCO)C2)c2ccccc21	0	?	0	?	0	0
O=C(O)c1cc(N/N=C/c2ccncc2)ccc1Cl	21.4	0	0	0	59.5	0
Cc1cc(C)n(-c2nncc(-c3ccccc3)n2)n1	26	0	?	?	0	0
COc1ccccc1Nc1ccc(C(=O)NCc2cccs2)cn1	0	0	0	0	0	0
O=C(CN1CCc2ccccc21)NC(=O)NCc1ccccc1	0	?	0	0	0	0
Cc1ccc(OCC(=O)O/N=C(\N)c2ccncc2)c(C)c1	33	0	0	0	114	0
COc1ccc(NC(=O)C2CCCN2C(=O)OC(C)(C)C)cc1 (stereo unspecified)	0	0	0	0	0	0
COc1ccc(C2=NN(CC(=O)NCC(OC)OC)C(=O)CC2)cc1	0	0	0	0	0	0
O=c1oc2ccc(C#CC3(O)CCCCC3)cc2cc1-n1cc(C2(O)CCCCC2)nn1	-	0	0	0	-	0
O=C1CCC(=O)N1CCSC(=S)N1CCOCC1	0	0	0	0	40.8	0
SMILES	Cycloheximide cs	Pf growth 96h	SARS PLP yeast	Pf growth 48h	Shiga inhibitor	AMA1-RON2 inh
c1ccc2c(C[C@@H]3CNCCN3CC3CCCCC3)cccc2c1	-	12µM	0	?	-	0
NC(=S)N/N=C1/CCSc2ccc3ccccc3c21	0	0	0	?	0	0
O=c1[nH]ncn1-c1ccc(Br)cc1	0	?	0	0	0	0
CC1(C)Cc2cccc(Oc3cc(NN4CCCCC4)c([N+](=O)[O-])cc3[N+](=O)[O-])c2O1	0	1.5µM	0	?	0	0
Cc1nn2cc(-c3ccc(Cl)cc3)cnc2c1Cl	29	0	0	0	49	0
CC(=O)c1cccc(NC(=O)Nc2cnn(Cc3ccc(Cl)cc3Cl)c2)c1	0	9.28µM	0	-	0	0
COc1ccc(NC(=O)CN2C(=O)NC3(CC(C)CC(C)(C)C3)C2=O)cc1S(=O)(=O)N1CCCCC1 (stereo unspecified)	-	?	-	13.1µM	-	0
C[C@]12C(=O)N(c3cccc(F)c3)C(=O)N1[C@@H]1c3ccccc3OC[C@@H]1[C@H]2c1ccccc1	0	8.3µM	0	?	0	0
Cc1cc(C)cc(N(CCC#N)C(=O)COC(=O)c2ccccc2SCC(=O)N2CCCC2)c1	0	11.7µM	0	?	0	0
CC(C(=O)O)c1ccc(N2Cc3ccccc3C2=O)cc1 (stereo unspecified)	0	0	0	0	72	0
C[C@H](CO)N1C[C@H](C)[C@@H](CN(C)C(=O)Nc2ccccc2)Oc2c(NC(=O)C3CCCCC3)cccc2C1=O	-	-	0	-	-	0
NS(=O)(=O)c1cnccc1NCCc1ccccc1	-	-	-	-	-	0
